Shown are actives, neighbours in structure and some others; about 15% of the full set was active somewhere.
ELG1 repair inh – inhibitors of ELG1-dependent DNA repair in HEK293T cells; Potency, µM (titrated, usually from 46.1 µM), hits mostly inhibitors; hit rate 2.3% among 330,000; AID 504467; HEK293T ELG1-luciferase reporter, luminescence, 16 h; DNA damage induced by 5-fluorouridine; also: nearly all actives have a fitted effect of over 55% in size
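DMSO vehicle served as the neutral condition. Each well held 2,000 cells given 5-fluorouridine plus compound; after 16 hr at 37 °C/5% CO2, ONE-Glo was added and luciferase measured 30 min later.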
TDP1 cell CPT – DT40-hTDP1 cell growth loss with CPT. chicken DT40 Tdp1-/-;hTDP1 cells + 20 nM CPT, ATP luminescence, 48 h. Potency, µM (top dose mostly 46.2 µM), most hits filed as inhibitors. hit rate 12% among 420,000. AID 686979; also: nearly all actives have a fitted effect of over 55% in size
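Chicken DT40 Tdp1-/- cells complemented with human TDP1, 400 cells/well, exposed to compounds plus 20 nM camptothecin for at least 48 h at 37 C; viability read as ATP content by CellTiter-Glo luminescence.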
Gal4-VP16 FLuc – counter-screen for ROR gamma inhibitors: Gal4-VP16 reporter; Drosophila S2 Gal4-VP16 UAS-luciferase, luminescence, 20 h; Potency, µM (titrated, usually from 53.6 µM), hits mostly inhibitors; hit rate 3.5% among 310,000;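 also: Gal4-VP16 expression switched on by copper sulfate through the metallothionein promoter; nearly all actives have a fitted effect of over 50% in size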
RORg inh – ROR gamma (mouse) transcription inhibition; hit rate 5.4% among 310,000; AID 2551; Potency, µM (top dose mostly 53.6 µM), most hits filed as inhibitors; Drosophila S2 Gal4-RORgamma UAS-luciferase reporter, 20 h; P51450; also: nearly all actives have a fitted effect of over 60% in size
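Luciferase reporter read in Schneider cells carrying Gal4-RORγ (mouse) and UAS-Photinus luciferase; cells given compound 1 h before 700 uM copper sulfate induction, then incubated 20 h at ambient temperature.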
12-LOX inh – blocks human arachidonate 12S-lipoxygenase | P18054 | purified 12hLO, xylenol orange hydroperoxide absorbance | Potency, µM (doses to about 108 µM), usual class: inhibitors | hit rate 1.1% among 580,000 | AID 1671190
Target sequence (P18054 whole entry, looked up): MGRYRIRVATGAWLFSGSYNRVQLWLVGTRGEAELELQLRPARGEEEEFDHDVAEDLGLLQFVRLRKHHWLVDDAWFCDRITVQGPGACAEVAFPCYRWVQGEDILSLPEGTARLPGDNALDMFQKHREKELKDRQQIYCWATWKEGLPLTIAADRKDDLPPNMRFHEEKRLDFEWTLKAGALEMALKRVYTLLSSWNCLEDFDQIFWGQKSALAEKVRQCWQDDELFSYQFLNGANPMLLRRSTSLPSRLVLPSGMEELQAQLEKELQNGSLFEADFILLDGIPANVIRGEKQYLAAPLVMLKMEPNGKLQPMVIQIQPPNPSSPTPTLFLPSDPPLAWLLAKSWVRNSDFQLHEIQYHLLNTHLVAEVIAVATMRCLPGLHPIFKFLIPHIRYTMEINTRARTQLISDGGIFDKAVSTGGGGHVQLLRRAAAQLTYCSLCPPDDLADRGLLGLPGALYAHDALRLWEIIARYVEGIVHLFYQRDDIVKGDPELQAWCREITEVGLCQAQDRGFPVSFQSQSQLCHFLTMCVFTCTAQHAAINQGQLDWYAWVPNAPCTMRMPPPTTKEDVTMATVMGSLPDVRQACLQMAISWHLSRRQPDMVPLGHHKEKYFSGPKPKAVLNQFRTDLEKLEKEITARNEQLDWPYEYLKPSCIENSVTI
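Purified human 12hLO (150 nM final) in 25 mM Hepes, 0.01% Triton X-100, pH 7.0 was preincubated 15 min at room temperature with compound. Then 40 uM arachidonic acid was added, 30 min. Hydroperoxide was read by Fe-XO absorbance ratio 573/405 nm.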
TDP1 cell noCPT – qHTS for Inhibitors of human tyrosyl-DNA phosphodiesterase 1 (TDP1): qHTS in cells in absence of CPT. DT40 Tdp1-/- hTDP1 cells, no CPT, ATP luminescence, 48 h. Potency, µM (series often up to 46.2 µM), usual class: inhibitors. hit rate 15% among 420,000. AID 686978, 2013; also: nearly all actives have a fitted effect of over 55% in size
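No-CPT arm: Tdp1-/-;hTDP1 DT40 cells (400/well) plus compounds, incubated ≥48 hr at 37 °C. Readout CellTiter-Glo luminescence.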
Large screens that a line does not name were inactive. Calls follow the shape of the dose curve; as a rule, active = well fitted curve in the direction sought with a large enough effect; inconclusive = small, poorly fitted or top-dose-only effect, or another doubt; inactive = no such curve, though single readings can be large; an effect the other way counts as inactive or inconclusive.

COc1ccc(CNc2ncncc2-c2ccc(N(C)C)cc2)c(OC)c1	TDP1 cell CPT 18.4µM, TDP1 cell noCPT inconclusive (no result: ELG1 repair inh)
Cc1ccc(OCn2ccc(C(=O)NCc3ccn(C)n3)n2)c(C)c1	none (no result: ELG1 repair inh, TDP1 cell CPT, Gal4-VP16 FLuc, RORg inh, TDP1 cell noCPT)
Cc1ccc(S(=O)(=O)Nc2ccc3c(c2)CCC3)cc1C	Gal4-VP16 FLuc inconclusive
O=C(CCCn1ccnc1)N1CCC2(CCCN(C3CCCC3)C2=O)C1 (configuration not stated)	none (no result: ELG1 repair inh, TDP1 cell CPT, Gal4-VP16 FLuc, RORg inh, TDP1 cell noCPT)
COc1ccc(OC)c(NC(=O)c2cc3c(cc2Cl)N2CCCCCC2=NS3(=O)=O)c1	TDP1 cell CPT inconclusive, 12-LOX inh inconclusive, TDP1 cell noCPT 16µM (no result: Gal4-VP16 FLuc, RORg inh)
CCOc1nc(N=C(N)N)nc2c(C)cccc12	ELG1 repair inh inconclusive, TDP1 cell CPT 16µM, TDP1 cell noCPT 23µM
CCOC(=O)c1c(C)nc2sc3c(c2c1-c1ccc(OC)cc1)NC(c1ccccc1)NC3=O (configuration not stated)	ELG1 repair inh 16µM, TDP1 cell CPT inconclusive, RORg inh inconclusive, TDP1 cell noCPT 18µM
O=C1CSc2ccc(C(=O)OCc3cc(-c4ccc(Cl)cc4)no3)cc2N1	none (no result: ELG1 repair inh, TDP1 cell CPT, Gal4-VP16 FLuc, RORg inh, TDP1 cell noCPT)
CC(Sc1nnnn1-c1ccccc1)C(=O)Nc1ccc(N2CCN(C)CC2)cc1 (configuration not stated)	TDP1 cell CPT 13µM, TDP1 cell noCPT 10.3µM
Cc1cccc(OCC(O)Cn2nnc(-c3cccnc3)n2)c1 (configuration not stated)	none (no result: ELG1 repair inh, TDP1 cell CPT, Gal4-VP16 FLuc, RORg inh, TDP1 cell noCPT)
O=C1C2CCCN2C(c2ccccc2)N1c1nccs1 (configuration not stated)	RORg inh 5.62µM
COc1ccc(Cl)cc1S(=O)(=O)N1CCC(n2cnnc2C(C)C)CC1	none (no result: ELG1 repair inh, TDP1 cell CPT, Gal4-VP16 FLuc, RORg inh, TDP1 cell noCPT)
COc1ccc(-c2csc(Nc3ncccc3C)n2)cc1OC	ELG1 repair inh inconclusive, TDP1 cell CPT inconclusive, RORg inh 3.5µM, 12-LOX inh inconclusive, TDP1 cell noCPT inconclusive
CN(C)c1nc2c(c(=O)[nH]1)CCN(Cc1cccc(OC(F)(F)F)c1)CC2	none (no result: ELG1 repair inh, TDP1 cell CPT, Gal4-VP16 FLuc, RORg inh, TDP1 cell noCPT)
O=C(CSc1ccccc1)Nc1nnc(COc2ccc(Cl)cc2)s1	TDP1 cell CPT 8.2µM, Gal4-VP16 FLuc inconclusive, RORg inh 11.2µM, 12-LOX inh inconclusive, TDP1 cell noCPT 25.9µM
Cc1cccc2cc(CN(Cc3ccco3)C(=O)c3ccncc3)c(=O)[nH]c12	ELG1 repair inh 11µM, TDP1 cell noCPT inconclusive
CCc1cc(C(=O)O)cs1	none (no result: ELG1 repair inh, TDP1 cell CPT, Gal4-VP16 FLuc, RORg inh, TDP1 cell noCPT)
C/C(=N/NC(=O)c1ccccc1)c1ccc(Cl)s1	none (no result: ELG1 repair inh, TDP1 cell CPT, Gal4-VP16 FLuc, RORg inh, TDP1 cell noCPT)
Cc1ccc(S(=O)(=O)N2CCC3(CC2)SCC(=O)N3Cc2ccco2)cc1	12-LOX inh 14µM (no result: ELG1 repair inh, TDP1 cell CPT, Gal4-VP16 FLuc, RORg inh, TDP1 cell noCPT)
O=C(c1ccc(S(=O)(=O)N2CCCC2)cc1)N1CCN(c2ccccc2)CC1	none
Cc1ccc2cc3cc(C(=O)NC4CCCCC4)oc3nc2c1	ELG1 repair inh inconclusive, TDP1 cell CPT inconclusive, Gal4-VP16 FLuc inconclusive, RORg inh 0.562µM, TDP1 cell noCPT inconclusive
CN(C)c1ccc(N=Nc2ccc(C(=O)O)cc2)cc1	ELG1 repair inh inconclusive, Gal4-VP16 FLuc 1.41µM, RORg inh 0.501µM
Cc1nc2[nH]c(=S)[nH]c2cc1Br	RORg inh 11µM, 12-LOX inh 13µM
Cc1cc(SCc2cc(=O)[nH]c3ccccc23)nc2ccccc12	TDP1 cell CPT 23.1µM, TDP1 cell noCPT inconclusive
COc1ccc(CCN2C(=O)c3[nH]nc(-c4ccccc4O)c3C2c2ccc(OC)cc2)cc1 (configuration not stated)	TDP1 cell CPT inconclusive, TDP1 cell noCPT inconclusive (no result: ELG1 repair inh, Gal4-VP16 FLuc, RORg inh)
CC(=O)c1cccc(NC(=O)C(C)OC(=O)c2ccc(S(C)(=O)=O)c([N+](=O)[O-])c2)c1 (configuration not stated)	TDP1 cell CPT 2.24µM, TDP1 cell noCPT 3.16µM (no result: ELG1 repair inh, Gal4-VP16 FLuc, RORg inh, 12-LOX inh)

Bioassay records deposited in PubChem BioAssay by National Center for Advancing Translational Sciences (NCATS).
